# Hits are enriched below; roughly 4% of the tested compounds scored in any of these assays.
# TRHR PAM: qHTS for Small Molecule Agonists and Allosteric Enhancers of Human TRH Receptor: Primary Screen for Enhancers; Thyrotropin-releasing hormone receptor (Homo sapiens), P34981; TRHR cells, fluo-8 calcium fluorescence, EC20 TRH enhancement; enhancement, % at 2 µM; hit rate 0.66% among 360,000; in the data active = enhancement above about 30%; also: 0% is about no effect
#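 TRHR-expressing cells loaded with fluo-8 calcium dye were read kinetically (ex 480/em 530) during compound addition, then stimulated with an EC20 of TRH (10 nM final). Enhancement of the Gq-mediated intracellular calcium response was scored.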
# D1 PAM: Potentiators of Human D1 Dopamine Receptor: qHTS | potentiation, % at 10 µM | HEK293 TREx D1 cells, calcium flux, dopamine EC20 potentiation | hit rate 0.036% among 360,000; in the data active = potentiation above about 30%; also: 0% is about no effect
# Target sequence (P21728 whole entry, looked up): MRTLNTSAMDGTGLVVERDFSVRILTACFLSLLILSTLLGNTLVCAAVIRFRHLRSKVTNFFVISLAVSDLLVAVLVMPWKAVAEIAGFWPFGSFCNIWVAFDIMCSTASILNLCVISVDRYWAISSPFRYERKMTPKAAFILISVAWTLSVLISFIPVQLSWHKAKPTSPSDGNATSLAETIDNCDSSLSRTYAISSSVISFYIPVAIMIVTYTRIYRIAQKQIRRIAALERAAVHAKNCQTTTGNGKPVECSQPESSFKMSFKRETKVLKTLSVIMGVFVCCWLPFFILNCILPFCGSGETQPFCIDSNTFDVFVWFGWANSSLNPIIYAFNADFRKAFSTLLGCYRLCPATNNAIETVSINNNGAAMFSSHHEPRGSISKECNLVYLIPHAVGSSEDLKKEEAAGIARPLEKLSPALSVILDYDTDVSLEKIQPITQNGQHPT
# GRP78 ERSR act: qHTS for Inducers of the Endoplasmic Reticulum Stress Response (ERSR) in Human Glioma: qHTS; U87-MG GRP78 promoter luciferase reporter, 16 h; Potency, µM, without a hit: at the top dose activation, usual class: activators; hit rate 0.02% among 420,000; AID 602332, 2012; active = well fitted activation curve with a large enough effect; also: potency is read from the fitted curve at half-maximal effect; series mostly up to about 76 µM; % of control where 0% means no effect; nearly all actives have a fitted effect of over 35% in size
#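 ERSR induction read as luciferase luminescence (Bright-Glo, 10 min at room temperature) in stably transfected human U87-MG glioma cells exposed to compounds for 16 h, using GRP78 as sensor.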
# D1 antag: Antagonist of Human D 1 Dopamine Receptor: qHTS. HEK293 TREx D1 cells, calcium flux, dopamine EC80; hits give low values. activity change, negative = inhibition, % at 10 µM. hit rate 3.2% among 360,000. D(1A) dopamine receptor (Homo sapiens), P21728; in the data active = activity change below about -30%; also: % is scaled to controls: 0 for no effect and ±100 for the full control effect
#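 Using tetracycline-induced force-coupled D1 Hek293 cells and a calcium dye, signals were followed for 180 s after compound, then for 180 s after EC80 dopamine, to detect inhibitors.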
# D1 agonist: Allosteric Agonists of the Human D1 Dopamine Receptor: qHTS. D(1A) dopamine receptor (Homo sapiens), P21728. HEK293 T-REx D1 cells, calcium flux, agonist mode. activation, % at 2 µM. hit rate 1% among 360,000; also: 0% is about no effect
#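 Tetracycline-induced HEK293 TREx D1 cells, force-coupled to calcium signalling, were dye-loaded with a no-wash calcium kit. Compound was pin-added after a 10 s baseline. Fluorescence was read kinetically at 1 cycle/s for 180 s, with calcium rises flagged as agonism.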
# TRHR ag: qHTS for Small Molecule Agonists and Allosteric Enhancers of Human TRH Receptor: Primary Screen for Agonists | AID 493084, 2011 | Thyrotropin-releasing hormone receptor (Homo sapiens), P34981 | hit rate 0.18% among 360,000 | activation, % at 2 µM | TRHR cells, calcium flux fluo-8, FDSS agonist mode; also: 0% is about no effect
#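 Read-out: compound-evoked intracellular calcium rise in TRHR cells, fluo-8 dye, kinetic FDSS fluorescence at 1 s/cycle following a 10-cycle baseline. Cells cultured overnight before dye loading (30 min–1.5 h, RT).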
# * = called active by the depositor; · = no result given; ! = a repeat was not active. Rule as the data show it, unless noted: active = activation above about 30%; inactive = the rest.
SMILES,TRHR PAM,D1 PAM,GRP78 ERSR act,D1 antag,D1 agonist,TRHR ag
CC(=O)c1cn(CCOc2ccccc2C)c2ccccc12,-6,-7,-3%,-38*,18,0
O=C(COc1ccc(Cl)cc1)Nc1nnc(C2=COCCO2)o1,-3,-3,1%,24,-2,0
Cc1ccccc1OCCCCn1c(C2CC(=O)N(c3ccccc3Cl)C2)nc2ccccc21 (configuration not stated),4,-4,-2%,-10,32*,-2
COc1ccc(CCNC(=O)CC(c2ccccc2)c2cc(C)ccc2O)cc1OC (configuration not stated),-10,-2,-6%,-1,2,1
CCOc1cc(C)c(S(=O)(=O)NC2CCCCC2)cc1C,0,-5,-2%,-33*,18,0
CCOC(=O)c1cc2c(=O)n3ccccc3nc2n(CC(C)C)c1=NC(=O)COc1ccc(Cl)cc1,-3,0,-2%,-39*,-1,0
Cc1ccc(NC(=O)Cn2cc(S(=O)(=O)N3CCCC3)c(S(=O)(=O)N3CCCC3)c2)cc1C,-4,5,1%,-9,6,4
C=CCc1cc(Cl)ccc1OCCNCCN1CCOCC1,-2,-7,-3%,-87*,12,3
FC(F)(F)c1cccc(NC(=S)N2CCN(c3ccccn3)CC2)c1,0,-3,-2%,-30*,4,0
O=C(CCN1C(=O)S/C(=C\C=C\c2ccccc2)C1=O)Nc1ccc(O)cc1,-1,-2,5%,-38*,-1,-2
Clc1ccccc1-c1nnc(SCc2nc(-c3ccccc3)no2)n1-c1ccccc1,-8,-4,·,3,5,0
CCCNC(=O)COC(=O)c1cc(C)nc2ccccc12,-7,0,-4%,5,2,0
Cc1ccc(C)c(C(=O)C(C)Sc2nc3nn(-c4ccccc4)c(=O)c-3c3n2CCCCC3)c1 (configuration not stated),15,2,-2%,-36*,4,0
Cn1cnnc1SCC(=O)c1c(N)n(Cc2ccccc2)c(=O)n(C)c1=O,-7,-7,-1%,-60*,0,0
COc1cc(OC)c2c(C)c(Cl)c(=O)oc2c1,-3,-10,0%,-36*,-1,0
CC1(C)C2CCC(C2)C1C/C=N/NC(N)=S (configuration not stated),33*,-6,-1%,-1,1,0
CCc1ccc(CNC(=O)c2ccc(OC)c(OC3CCN(C(C)C)CC3)c2)nc1,-22,-13,2%,-80*,0,0
COc1ccc(Cl)cc1S(=O)(=O)N1CCN(C(=O)c2cc(-c3ccc(Br)cc3)n[nH]2)CC1,10,-1,-4%,9,1,0
COc1cccc(C(c2nnnn2Cc2ccco2)N2CCN(c3cccc(C)c3C)CC2)c1OC (configuration not stated),6,0,-7%,-7,0,0
O=[N+]([O-])c1ccc(NC2CCCC2)cc1,2,3,1%,-17,9,0
Cc1ccc(-n2c(-c3ccccc3)n[nH]c2=S)cc1,1,1,-6%,19,2,0
COc1ccccc1NC(=O)C(C)N(C)CCOc1ccccc1 (configuration not stated),19,2,-1%,-20,14,-1
COc1ccc(/C=C2\SC(c3ccc(C)cc3)=NC2=O)cc1OC,-2,-5,-3%,-6,53*,14
CCOc1ccc(C(=O)NCC(=O)NCC2CCCCC2)cc1OCC,-4,2,-1%,-34*,1,0
CCOc1cc(/C=C2\SC(=O)N=C2N)ccc1O,5,-12,-7%,-15,1,1
SMILES,TRHR PAM,D1 PAM,GRP78 ERSR act,D1 antag,D1 agonist,TRHR ag
Cc1cc2cc(CNC(=O)c3cccc([N+](=O)[O-])c3)ccc2n1C,0,-3,2%,-29,-1,0
O=C(Nc1ccc(F)cc1)Nc1ccccc1NS(=O)(=O)c1cccs1,8,-8,-1%,-8,23,0
Cc1nn2c(N3CCCC3)cc(C(C)C)nc2c1-c1ccccc1,1,0,0%,11,4,1
Cc1ccc(OCCCc2c(C)n[nH]c2C)cc1,-3,-5,6%,-19,4,0
Cc1ccc(OCCNC(=O)CCC(=O)N2CCOCC2)cc1,7,-9,-1%,2,2,0
O=c1oc2ccccc2c(NC2CCCCC2)c1NS(=O)(=O)c1ccc(F)cc1,-9,0,-5%,3,4,0
O=[N+]([O-])c1ccc2nc(-c3ccccc3[N+](=O)[O-])[nH]c2c1,-2,-9,14%,-39*,10,-1
O=C(Nc1nc(-c2ccccc2)nc2ccccc12)c1ccc(F)cc1,-5,-7,2%,-58*,2,1
Cc1ccc(CSC(Nc2ccc(F)cc2)=C(C#N)C#N)cc1,-4,-12,-3%,-36*,26,2
Cc1ccc(C)c(C(=O)COC(=O)CCN2C(=O)C3C4CCC(C4)C3C2=O)c1 (configuration not stated),-1,-7,-2%,-45*,2,0
O=C(O)c1ccccc1C(=O)Nc1cccc([N+](=O)[O-])c1,1,5,0%,-7,2,1
CCCCNc1cc(C)nc(NCc2ccccc2)n1,-15,-10,-6%,-52*,61*,15
Cc1cc(C)cc(N(CC(=O)NCC2CCCO2)C(=O)CN2C(=O)COc3ccccc32)c1 (configuration not stated),-3,-2,-2%,14,16,5
O=C(Nc1ccc(Br)cc1)C1CCN(C(=O)c2ccco2)CC1,1,-12,0%,1,10,-1
CCn1c(COc2ccccc2OC)nnc1SCC(=O)NC1CCCC1,-2,-16,3%,22,3,-1
N=c1n(CCN2CCCCC2)c2ccccc2n1CC(O)COc1ccc(Cl)cc1Cl (configuration not stated),-1,-3,-11%,1,195*,8

# Bioassay records from PubChem BioAssay.
